# Numbering of substitutions follows the chain as printed.
# Columns and labels:
# Assay in all cases: PBM; 200 nM protein, PBS
# Settings in all cases: dsDNA, one strand shown
# [1] = target: HESX1 (Homo sapiens, UniProt Q9UBX0 95-180, R165K)
# [2] = target: T1, SIX6 (Homo sapiens, UniProt O95475 114-200, L167I)
# T1 sequence: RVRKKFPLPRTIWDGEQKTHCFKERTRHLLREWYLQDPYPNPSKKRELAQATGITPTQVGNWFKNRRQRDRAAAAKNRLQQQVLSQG
# [3] = target: T2, SIX6 (Homo sapiens, UniProt O95475 114-200, L143V)
# T2 sequence: T1 sequence with L30V, I54L
# [4] = target: T3, SIX6 (Homo sapiens, UniProt O95475 114-200, H141N)
# T3 sequence: T1 sequence with H28N, I54L
# [5] = target: T4, SIX6 (Homo sapiens, UniProt O95475 114-200, T165P)
# T4 sequence: T1 sequence with T52P, I54L
# [6] = target: T5, SIX6 (Homo sapiens, UniProt O95475 114-200, L167M)
# T5 sequence: T1 sequence with I54M
# [7] = target: T6, SIX6 (Homo sapiens, UniProt O95475 114-200, L143M)
# T6 sequence: T1 sequence with L30M, I54L
# [8] = target: T7, SIX6 (Homo sapiens, UniProt O95475 114-200, L143I)
# T7 sequence: T1 sequence with L30I, I54L
# [9] = target: T8, SIX6 (Homo sapiens, UniProt O95475 114-200, T165G)
# T8 sequence: T1 sequence with T52G, I54L
# [10] = target: HESX1 (Homo sapiens, UniProt Q9UBX0 95-180)
# Chain of HESX1 (Homo sapiens, UniProt Q9UBX0 95-180) (Q9UBX0 95-180): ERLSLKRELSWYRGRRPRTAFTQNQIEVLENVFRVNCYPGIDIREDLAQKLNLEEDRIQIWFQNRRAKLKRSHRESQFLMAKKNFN
# [11] = target: T9, SIX6 (Homo sapiens, UniProt O95475 114-200, T139Q)
# T9 sequence: T1 sequence with T26Q, I54L
# [12] = target: T10, SIX6 (Homo sapiens, UniProt O95475 114-200, T165A)
# T10 sequence: T1 sequence with T52A, I54L
# [13] = target: T11, SIX6 (Homo sapiens, UniProt O95475 114-200, L167V)
# T11 sequence: T1 sequence with I54V
# [14] = target: HESX1 (Homo sapiens, UniProt Q9UBX0 95-180, R109Q)
# Chain of HESX1 (Homo sapiens, UniProt Q9UBX0 95-180, R109Q) (Q9UBX0 95-180 R109Q): as the sequence (Q9UBX0 95-180) above, with R15Q counted along it
# [15] = target: T12, SIX6 (Homo sapiens, UniProt O95475 114-200)
# T12 sequence: T1 sequence with I54L
# [16] = target: T13, SIX6 (Homo sapiens, UniProt O95475 114-200, T165I)
# T13 sequence: T1 sequence with T52I, I54L
# [17] = target: HESX1 (Homo sapiens, UniProt Q9UBX0 95-180, P111T)
# Chain of HESX1 (Homo sapiens, UniProt Q9UBX0 95-180, P111T) (Q9UBX0 95-180 P111T): as the sequence (Q9UBX0 95-180) above, with P17T counted along it
# [18] = target: HESX1 (Homo sapiens, UniProt Q9UBX0 95-180, F115L)
# Chain of HESX1 (Homo sapiens, UniProt Q9UBX0 95-180, F115L) (Q9UBX0 95-180 F115L): as the sequence (Q9UBX0 95-180) above, with F21L counted along it
# [19] = target: HOXB9 (Homo sapiens, UniProt P17482 171-250, T197M)
# Chain of HOXB9 (Homo sapiens, UniProt P17482 171-250, T197M) (P17482 171-250 T197M): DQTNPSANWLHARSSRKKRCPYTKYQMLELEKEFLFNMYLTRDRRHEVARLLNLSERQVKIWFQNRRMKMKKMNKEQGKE
# [20] = target: HOXB9 (Homo sapiens, UniProt P17482 171-250)
# Chain of HOXB9 (Homo sapiens, UniProt P17482 171-250) (P17482 171-250): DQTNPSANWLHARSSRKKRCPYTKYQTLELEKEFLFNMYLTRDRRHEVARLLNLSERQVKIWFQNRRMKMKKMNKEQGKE
# [21] = target: PROP1 (Homo sapiens, UniProt O75360 56-141)
# Chain of PROP1 (Homo sapiens, UniProt O75360 56-141) (O75360 56-141): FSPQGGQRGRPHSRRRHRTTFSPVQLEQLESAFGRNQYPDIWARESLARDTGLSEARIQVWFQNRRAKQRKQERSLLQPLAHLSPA
# [22] = target: PROP1 (Homo sapiens, UniProt O75360 56-141, R99H)
# Chain of PROP1 (Homo sapiens, UniProt O75360 56-141, R99H) (O75360 56-141 R99H): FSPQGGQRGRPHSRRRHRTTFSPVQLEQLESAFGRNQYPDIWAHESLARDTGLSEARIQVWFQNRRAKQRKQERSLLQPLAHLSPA
# [23] = target: HOXB9 (Homo sapiens, UniProt P17482 171-250, R186Q)
# Chain of HOXB9 (Homo sapiens, UniProt P17482 171-250, R186Q) (P17482 171-250 R186Q): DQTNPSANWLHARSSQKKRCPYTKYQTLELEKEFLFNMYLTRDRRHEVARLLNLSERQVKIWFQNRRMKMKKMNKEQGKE
# [24] = target: PROP1 (Homo sapiens, UniProt O75360 56-141, F88S)
# Chain of PROP1 (Homo sapiens, UniProt O75360 56-141, F88S) (O75360 56-141 F88S): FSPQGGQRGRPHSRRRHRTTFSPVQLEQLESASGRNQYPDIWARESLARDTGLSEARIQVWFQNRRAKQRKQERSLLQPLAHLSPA
# [25] = target: T14, VENTX (Homo sapiens, UniProt O95231 78-163, R121Q)
# T14 sequence: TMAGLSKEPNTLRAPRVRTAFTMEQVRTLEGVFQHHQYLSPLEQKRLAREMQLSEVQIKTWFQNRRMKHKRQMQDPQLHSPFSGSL
# [26] = target: T15, VENTX (Homo sapiens, UniProt O95231 78-163)
# T15 sequence: T14 sequence with Q44R
# [27] = target: T16, VENTX (Homo sapiens, UniProt O95231 78-163, Y115F)
# T16 sequence: T14 sequence with Y38F, Q44R
# [28] = target: CRX (Homo sapiens, UniProt O43186 26-111)
# Chain of CRX (Homo sapiens, UniProt O43186 26-111) (O43186 26-111): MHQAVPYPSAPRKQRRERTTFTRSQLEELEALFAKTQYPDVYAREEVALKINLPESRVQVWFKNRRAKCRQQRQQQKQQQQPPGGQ
# [29] = target: T17, PAX4 (Homo sapiens, UniProt O43316 9-242, R200K)
# T17 sequence: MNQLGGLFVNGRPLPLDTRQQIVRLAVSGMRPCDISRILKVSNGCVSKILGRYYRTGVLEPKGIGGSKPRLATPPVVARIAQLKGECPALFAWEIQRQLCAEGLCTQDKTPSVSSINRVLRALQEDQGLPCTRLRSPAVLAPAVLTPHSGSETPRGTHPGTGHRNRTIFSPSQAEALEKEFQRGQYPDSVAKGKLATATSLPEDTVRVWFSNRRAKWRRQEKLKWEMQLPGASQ
# [30] = target: T18, PAX4 (Homo sapiens, UniProt O43316 9-242)
# T18 sequence: T17 sequence with K192R
# [31] = target: CRX (Homo sapiens, UniProt O43186 26-111, E42D)
# Chain of CRX (Homo sapiens, UniProt O43186 26-111, E42D) (O43186 26-111 E42D): as the sequence (O43186 26-111) above, with E17D counted along it
# [32] = target: T19, PAX4 (Homo sapiens, UniProt O43316 9-242, R200Q)
# T19 sequence: T17 sequence with K192Q
# [33] = target: T20, PAX4 (Homo sapiens, UniProt O43316 9-242, F177V)
# T20 sequence: T17 sequence with F169V, K192R
# [34] = target: T21, PAX4 (Homo sapiens, UniProt O43316 9-242, F177Y)
# T21 sequence: T17 sequence with F169Y, K192R
# [35] = target: T22, PAX4 (Homo sapiens, UniProt O43316 9-242, R227W)
# T22 sequence: T17 sequence with K192R, R219W
# [36] = target: CRX (Homo sapiens, UniProt O43186 26-111, R41L)
# Chain of CRX (Homo sapiens, UniProt O43186 26-111, R41L) (O43186 26-111 R41L): as the sequence (O43186 26-111) above, with R16L counted along it
# [37] = target: HOXA4 (Homo sapiens, UniProt Q00056 201-287, W262R)
# Chain of HOXA4 (Homo sapiens, UniProt Q00056 201-287, W262R) (Q00056 201-287 W262R): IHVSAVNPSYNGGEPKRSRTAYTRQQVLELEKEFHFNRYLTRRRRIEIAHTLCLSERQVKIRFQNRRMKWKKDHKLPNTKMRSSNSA
# [38] = target: HOXA4 (Homo sapiens, UniProt Q00056 201-287, R217L)
# Chain of HOXA4 (Homo sapiens, UniProt Q00056 201-287, R217L) (Q00056 201-287 R217L): as the sequence (Q00056 201-287 W262R) above, with R17L, R62W counted along it
# [39] = target: HOXA4 (Homo sapiens, UniProt Q00056 201-287)
# Chain of HOXA4 (Homo sapiens, UniProt Q00056 201-287) (Q00056 201-287): as the sequence (Q00056 201-287 W262R) above, with R62W counted along it
# [40] = target: HOXA4 (Homo sapiens, UniProt Q00056 201-287, W262F)
# Chain of HOXA4 (Homo sapiens, UniProt Q00056 201-287, W262F) (Q00056 201-287 W262F): as the sequence (Q00056 201-287 W262R) above, with R62F counted along it
# Chain of HESX1 (Homo sapiens, UniProt Q9UBX0 95-180, R165K) (Q9UBX0 95-180 R165K): as the sequence (Q9UBX0 95-180) above, with R71K counted along it
sequence,measurement,setting,value
CGCGTAGC,binding signal,[1],"6.51 upbm affinity estimate (log intensity, higher = more binding, comparable within an allelic series)"
same,binding signal,[2],"9.05 upbm affinity estimate (log intensity, higher = more binding, comparable within an allelic series)"
same,binding signal,[3],"8.9 upbm affinity estimate (log intensity, higher = more binding, comparable within an allelic series)"
same,binding signal,[4],"9.02 upbm affinity estimate (log intensity, higher = more binding, comparable within an allelic series)"
same,binding signal,[5],"9.03 upbm affinity estimate (log intensity, higher = more binding, comparable within an allelic series)"
same,binding signal,[6],"8.94 upbm affinity estimate (log intensity, higher = more binding, comparable within an allelic series)"
same,binding signal,[7],"8.94 upbm affinity estimate (log intensity, higher = more binding, comparable within an allelic series)"
same,binding signal,[8],"8.99 upbm affinity estimate (log intensity, higher = more binding, comparable within an allelic series)"
same,binding signal,[9],"9.13 upbm affinity estimate (log intensity, higher = more binding, comparable within an allelic series)"
same,binding signal,[10],"6.55 upbm affinity estimate (log intensity, higher = more binding, comparable within an allelic series)"
same,binding signal,[11],"9.19 upbm affinity estimate (log intensity, higher = more binding, comparable within an allelic series)"
same,binding signal,[12],"9.02 upbm affinity estimate (log intensity, higher = more binding, comparable within an allelic series)"
same,binding signal,[13],"8.99 upbm affinity estimate (log intensity, higher = more binding, comparable within an allelic series)"
same,binding signal,[14],"6.51 upbm affinity estimate (log intensity, higher = more binding, comparable within an allelic series)"
same,binding signal,[15],"9 upbm affinity estimate (log intensity, higher = more binding, comparable within an allelic series)"
same,binding signal,[16],"8.98 upbm affinity estimate (log intensity, higher = more binding, comparable within an allelic series)"
same,binding signal,[17],"6.44 upbm affinity estimate (log intensity, higher = more binding, comparable within an allelic series)"
same,binding signal,[18],"6.54 upbm affinity estimate (log intensity, higher = more binding, comparable within an allelic series)"
GCGAGCGC,binding signal,[1],"6.46 upbm affinity estimate (log intensity, higher = more binding, comparable within an allelic series)"
same,binding signal,[19],"8.46 upbm affinity estimate (log intensity, higher = more binding, comparable within an allelic series)"
same,binding signal,[10],"6.44 upbm affinity estimate (log intensity, higher = more binding, comparable within an allelic series)"
same,binding signal,[20],"8.32 upbm affinity estimate (log intensity, higher = more binding, comparable within an allelic series)"
same,binding signal,[21],"6.62 upbm affinity estimate (log intensity, higher = more binding, comparable within an allelic series)"
same,binding signal,[14],"6.48 upbm affinity estimate (log intensity, higher = more binding, comparable within an allelic series)"
same,binding signal,[22],"6.66 upbm affinity estimate (log intensity, higher = more binding, comparable within an allelic series)"
same,binding signal,[17],"6.41 upbm affinity estimate (log intensity, higher = more binding, comparable within an allelic series)"
same,binding signal,[23],"8.42 upbm affinity estimate (log intensity, higher = more binding, comparable within an allelic series)"
same,binding signal,[24],"6.75 upbm affinity estimate (log intensity, higher = more binding, comparable within an allelic series)"
same,binding signal,[18],"6.54 upbm affinity estimate (log intensity, higher = more binding, comparable within an allelic series)"
CGACGCGA,binding signal,[1],"6.36 upbm affinity estimate (log intensity, higher = more binding, comparable within an allelic series)"
same,binding signal,[25],"7.97 upbm affinity estimate (log intensity, higher = more binding, comparable within an allelic series)"
same,binding signal,[26],"8.03 upbm affinity estimate (log intensity, higher = more binding, comparable within an allelic series)"
same,binding signal,[27],"8.13 upbm affinity estimate (log intensity, higher = more binding, comparable within an allelic series)"
same,binding signal,[10],"6.45 upbm affinity estimate (log intensity, higher = more binding, comparable within an allelic series)"
same,binding signal,[14],"6.44 upbm affinity estimate (log intensity, higher = more binding, comparable within an allelic series)"
same,binding signal,[17],"6.38 upbm affinity estimate (log intensity, higher = more binding, comparable within an allelic series)"
same,binding signal,[18],"6.54 upbm affinity estimate (log intensity, higher = more binding, comparable within an allelic series)"
AGAGCGCG,binding signal,[1],"6.51 upbm affinity estimate (log intensity, higher = more binding, comparable within an allelic series)"
same,binding signal,[28],"8.2 upbm affinity estimate (log intensity, higher = more binding, comparable within an allelic series)"
same,binding signal,[29],"9.35 upbm affinity estimate (log intensity, higher = more binding, comparable within an allelic series)"
same,binding signal,[30],"9.24 upbm affinity estimate (log intensity, higher = more binding, comparable within an allelic series)"
same,binding signal,[10],"6.38 upbm affinity estimate (log intensity, higher = more binding, comparable within an allelic series)"
same,binding signal,[31],"8.22 upbm affinity estimate (log intensity, higher = more binding, comparable within an allelic series)"
same,binding signal,[32],"9.35 upbm affinity estimate (log intensity, higher = more binding, comparable within an allelic series)"
same,binding signal,[33],"9.32 upbm affinity estimate (log intensity, higher = more binding, comparable within an allelic series)"
same,binding signal,[34],"9.31 upbm affinity estimate (log intensity, higher = more binding, comparable within an allelic series)"
same,binding signal,[14],"6.56 upbm affinity estimate (log intensity, higher = more binding, comparable within an allelic series)"
same,binding signal,[17],"6.61 upbm affinity estimate (log intensity, higher = more binding, comparable within an allelic series)"
same,binding signal,[18],"6.46 upbm affinity estimate (log intensity, higher = more binding, comparable within an allelic series)"
same,binding signal,[35],"9.39 upbm affinity estimate (log intensity, higher = more binding, comparable within an allelic series)"
same,binding signal,[36],"8.22 upbm affinity estimate (log intensity, higher = more binding, comparable within an allelic series)"
AGGGTCCC,binding signal,[1],"6.51 upbm affinity estimate (log intensity, higher = more binding, comparable within an allelic series)"
same,binding signal,[37],"9.9 upbm affinity estimate (log intensity, higher = more binding, comparable within an allelic series)"
same,binding signal,[10],"6.48 upbm affinity estimate (log intensity, higher = more binding, comparable within an allelic series)"
same,binding signal,[38],"9.79 upbm affinity estimate (log intensity, higher = more binding, comparable within an allelic series)"
same,binding signal,[39],"9.74 upbm affinity estimate (log intensity, higher = more binding, comparable within an allelic series)"
same,binding signal,[14],"6.45 upbm affinity estimate (log intensity, higher = more binding, comparable within an allelic series)"
same,binding signal,[17],"6.51 upbm affinity estimate (log intensity, higher = more binding, comparable within an allelic series)"
same,binding signal,[18],"6.53 upbm affinity estimate (log intensity, higher = more binding, comparable within an allelic series)"
same,binding signal,[40],"9.78 upbm affinity estimate (log intensity, higher = more binding, comparable within an allelic series)"
CGATTATC,binding signal,[1],"8.23 upbm affinity estimate (log intensity, higher = more binding, comparable within an allelic series)"
same,binding signal,[25],"10.6 upbm affinity estimate (log intensity, higher = more binding, comparable within an allelic series)"
same,binding signal,[27],"10.6 upbm affinity estimate (log intensity, higher = more binding, comparable within an allelic series)"
same,binding signal,[10],"8.64 upbm affinity estimate (log intensity, higher = more binding, comparable within an allelic series)"
same,binding signal,[18],"6.88 upbm affinity estimate (log intensity, higher = more binding, comparable within an allelic series)"
AGGCCCGC,binding signal,[1],"6.43 upbm affinity estimate (log intensity, higher = more binding, comparable within an allelic series)"
same,binding signal,[28],"8.17 upbm affinity estimate (log intensity, higher = more binding, comparable within an allelic series)"
same,binding signal,[10],"6.37 upbm affinity estimate (log intensity, higher = more binding, comparable within an allelic series)"
same,binding signal,[31],"8.1 upbm affinity estimate (log intensity, higher = more binding, comparable within an allelic series)"
same,binding signal,[14],"6.38 upbm affinity estimate (log intensity, higher = more binding, comparable within an allelic series)"
same,binding signal,[17],"6.39 upbm affinity estimate (log intensity, higher = more binding, comparable within an allelic series)"
same,binding signal,[18],"6.43 upbm affinity estimate (log intensity, higher = more binding, comparable within an allelic series)"
same,binding signal,[36],"8.27 upbm affinity estimate (log intensity, higher = more binding, comparable within an allelic series)"

# From publication PMC11006913
